From the supplement of paper PMC11417369
± gives the standard deviation of the averaged measurements. In all, about 25,000 sequences were measured (“ln(normalized median fluorescence intensity)”: median about 8.6, highest 2% from about 10 on). Only a selection was taken, and the highest values are over-represented in it overall.

Tested on: PfAP2-EXP AP2 domain (GST-tagged)
Assay: gcPBM binding intensity (ln(normalized median fluorescence intensity)); higher = stronger DNA binding
Procedure, shortened: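 After 1 h on an Agilent 4 × 180k array of primer-extended double-stranded 36-bp intergenic genomic probes and negative controls, bound GST-tagged P. falciparum DNA-binding domains were detected with Alexa488 anti-GST antibody and scanned at 488 nm. The domains had been expressed in E. coli, and binding took place in 1× PBS with 1% milk, 0.2 mg/ml BSA, 0.5% salmon testes DNA and 0.03% Triton X-100. Binding intensity is the highest Masliner-normalised natural-log median intensity across replicate spots of either probe orientation.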

Row | Sequence | gcPBM binding intensity (ln)
1 | TGGATTTTGTATTAATGTACATATATATATATATAT [XGTACX_site4442] | 10.2 ± 0.51
2 | TAATAATAGTAAATATGTACATATATATATATATAG [XGTACX_site4602] | 8.73 ± 0.3
3 | ATAAATATCATATATATACACACGTAATACATAATA [CACACA_site4001] | 8.4 ± 0.44
4 | TTTGCCATATGACACACACACATGTAAACCCCCTTT [CACACA_site6873] | 9.41 ± 0.45
5 | GTTTATATTTAATTTTTTTGTTTTTTTGTGTAATTC [XGTACX_negctrl_site194] | 8.53 ± 0.47
6 | ATAAAAAAAAAAAATACACACATATATATATATATA [CACACA_site1709] | 10.1 ± 0.26
7 | TATACACCCGGACACACACACATATATATATATATA [CACACA_site5030] | 10.1 ± 0.54
8 | ATAAATTGAAGTAAATTTGACCTTTTTTTTTTTTTT [GTGCAC_negctrl_site354] | 8.31 ± 0.27
9 | TGAATAAATCAAAGCACACATACACCCACATATATA [CACACA_site286] | 8.78 ± 0.49
10 | CCTAAAGTGTAAAATTCACACACATATATATATATA [CACACA_site8385] | 10.2 ± 0.44
11 | AAAAAAAAAAAACATACACACACATATATATATATA [CACACA_site8452] | 10 ± 0.54
12 | AAATAAAATACAATATGATAAAATGTTATCATATAT [CACACA_negctrl_site538] | 8.35 ± 0.38
13 | AATATTATATATATGGGTACTAATTCCTTTAATTTC [XGTACX_site102] | 8.15 ± 0.3
14 | AATAAAATATAAACATTATATATATATATATATATA [GTGCAC_negctrl_site58] | 10.3 ± 0.38
15 | GTTTTCTAGTGGGGGTGTACATATTTATATTTAATA [XGTACX_site8378] | 10.9 ± 0.34
16 | ATCATGTTATATACATGTACATATATATATATATAA [XGTACX_site609] | 8.51 ± 0.4
17 | AATATATATTTGTGTACACATTATATATATATATAT [CACACA_site6103] | 10 ± 0.35
18 | TTAATATATTTTAAAAGTACATAATATTATTTTTTA [XGTACX_site3642] | 8.04 ± 0.26
19 | TTTATTTTGACAGATTGTACACTTTATACATGTTTT [XGTACX_site2356] | 8.8 ± 0.44
20 | AATTATTTACCCTATACACACAAAACACGCTAAAAA [CACACA_site1211] | 8.79 ± 0.43
21 | AATATTTTACAATACACATGCAAATAATATTCTAAA [TGCATGCA_site618] | 8.63 ± 0.39
22 | TTATAAATATTCTTGGGTACTTAAGATGATATGTAA [XGTACX_site5496] | 8.34 ± 0.39
23 | GATATTCATTATATATGTACATATATGTAATATATA [XGTACX_site2210] | 8.55 ± 0.24
24 | CAAGAAAATTGACACACACACATATTTATATTTATA [CACACA_site7766] | 8.36 ± 0.48
25 | TTTCTTTTACATATTTGTACATATATAAATTTATAT [XGTACX_site1787] | 8.91 ± 0.35
26 | TTTCTTATTTTGGATTGTACGTATATTTTTCATTTT [XGTACX_site224] | 8.93 ± 0.38
27 | TATATTTCAGGGGGGAGTACAAATTTTTTTATATAA [XGTACX_site1600] | 10.9 ± 0.38
28 | ATATCACATATATATATATATATATATATATATATA [XGTACX_negctrl_site463] | 9.95 ± 0.61
